Results published in PubChem BioAssay (Tox21).
Values without a mark were called inactive. Results filed as inconclusive are left out. Activity calls are given as the source filed them. Calls come from the whole dose curve; as a rule, active = well fitted activation curve with a large enough effect in the repeat runs; inconclusive = weak or mixed curves; inactive = flat fitted curve, though single readings scatter. Non-standard residues stand in square brackets, D forms with d. Residues, ends and D or L forms follow the SMILES beside them. *: point of attachment. Sta = CC(C)C[C@H](N)[C@@H](O)CC(=O)O; Isovaleryl = CC(C)CC(=O)*

Assay: A CellTox Green Cytotoxicity Assay to monitor cytotoxicity in HepG2 cells - 0 hour (AID 1224882); note: nearly all actives have a fitted effect of over 35% in size
Conditions: CellTox Green fluorescence; series mostly up to 76.8 µM; cytotoxicity: at the top concentration
How it was run: (§1)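 Nonlytic assay: viable cells exclude the dye, so fluorescence scales with cell death. HepG2 at 600 cells/well, compounds added after 5 h, signal read across 40 h.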
% is set by controls: 0 for no effect and ±100 for the full control effect.

| Structure (SMILES) | cytotoxicity |
| --- | --- |
| CC(C)CC(=O)N[C@H](C(=O)N[C@H](C(=O)N[C@@H](CC(C)C)[C@@H](O)CC(=O)N[C@@H](C)C(=O)N[C@@H](CC(C)C)[C@@H](O)CC(=O)O)C(C)C)C(C)C (Isovaleryl-VV[Sta]A[Sta]-OH) | 0.464% [at 35.3 µM] |
| CCCCCCC(=O)c1ccccc1 | -5.48% |
| CNC(=O)c1c(I)c(NC(C)=O)c(I)c(C(=O)O)c1I | -19.4% [at 35.3 µM] |
| CCCCCCCCCCCCCC(=O)OCC | 4.43% |
| C=CCN(CC=C)CC=C | -2.73% |
| O=C(O)CCC(=O)Nc1ccc(S(=O)(=O)Nc2nccs2)cc1 | 3.4% [at 35.3 µM] |
| CC(O)C(CO)C(C)O (centres undefined) | -3.43% |
| O=C(O)/C=C(\CC(=O)O)C(=O)O | -9.5% [at 35.3 µM] |
| CC(=O)Nc1ccc(S(=O)(=O)Nc2cc(C)on2)cc1 | -5.53% [at 35.3 µM] |
| C[C@@H](CN1CC(=O)NC(=O)C1)N1CC(=O)NC(=O)C1 | -0.233% [at 35.3 µM] |
| CCN(CC)CC | 0.742% |
| CCCCCCCCOCCC#N | -14.5% |
| CC/C=C/CCCCCCCCCCOC(C)=O | -5.78% |
| CC/C=C\CCOC(=O)c1ccccc1 | -6.56% |
| COC(=O)c1ccc(C(=O)O)cc1 | -6.36% |
| COC(=O)C(c1ccccc1Cl)N1CCc2sccc2C1 (centres undefined) | 9.8% [at 35.3 µM] |
| CCCCOCCCC | 4.12% |
| Cc1ccc2ccccc2n1 | 0.187% |
| CC(C)(C)c1ccc(N)cc1 | 3.68% |

| Structure (SMILES) | cytotoxicity |
| --- | --- |
| Cc1ccccc1OCC(=O)O | -0.785% |
| O=C(O)Cc1c(Cl)ccc(Cl)c1Cl | 10.2% |
| CCCCCCCCCCCCCCBr | -9.42% |
| C=C(C)C(=O)OCCOC1CC2CC1C1C=CCC21 (centres undefined) | -1.46% |
| CCCCCCCC(=O)N(C)C | 0.394% |
| COC(=O)/C=C(\C)CCC=C(C)C | -8.61% |
| Clc1cc(Cl)c(Cl)c(Cl)c1Cl | 2.16% |
| CCCc1ncc(C(=O)O)s1 | 8.44% [at 35.3 µM] |
| Cc1cc(C)c(N)c(Cl)c1 | -2.99% |
| CC(C)C(=O)Nc1cccc(C2CN3CCSC3=N2)c1 (centres undefined) | -1.01% [at 35.3 µM] |
| COc1cc(C(=O)NC2CCCNC2)cc(OC)c1OC (centres undefined) | -23.9% [at 35.3 µM] |
| CCO/C=C1\N=C(c2ccccc2)OC1=O | 7.8% |
| CCCC(=O)C(CC)Sc1ccoc1C (centres undefined) | 1.63% |
| CC(C)(C)C(=O)NCCCC(=O)O | -12.1% [at 35.3 µM] |
| C=CCCCCCCCCCCCCCC | 7.56% [at 15.8 µM] |
| Clc1ccc2c(c1)Nc1ccccc1S2 | -2.38% [at 35.3 µM] |
| Cc1ccc2cccnc2c1 | -1.26% |
| Cc1ccc(OC(=O)CC(C)C)cc1 | 6.84% |
| CC(=O)c1c(C)cc(C(C)(C)C)cc1C | 2.07% |

Assay: A CellTox Green Cytotoxicity Assay to monitor cytotoxicity in HepG2 cells - 32 hour (AID 1224883); note: nearly all actives have a fitted effect of over 50% in size; note: potency is the fitted concentration of half-maximal effect
Conditions: CellTox Green fluorescence; series mostly up to 76.8 µM; cytotoxicity increase: at the top concentration
How it was run: as §1

| Structure (SMILES) | cytotoxicity increase | Potency |
| --- | --- | --- |
| CC(C)CC(=O)N[C@H](C(=O)N[C@H](C(=O)N[C@@H](CC(C)C)[C@@H](O)CC(=O)N[C@@H](C)C(=O)N[C@@H](CC(C)C)[C@@H](O)CC(=O)O)C(C)C)C(C)C (Isovaleryl-VV[Sta]A[Sta]-OH) | -6.32% [at 35.3 µM] |  |
| CCCCCCC(=O)c1ccccc1 | 1.47% |  |
| CNC(=O)c1c(I)c(NC(C)=O)c(I)c(C(=O)O)c1I | -20% [at 35.3 µM] |  |
| C=CCN(CC=C)CC=C | -12.6% |  |
| CC(O)C(CO)C(C)O (centres undefined) | -12% |  |
| O=C(O)/C=C(\CC(=O)O)C(=O)O | -0.82% [at 35.3 µM] |  |
| CC(=O)Nc1ccc(S(=O)(=O)Nc2cc(C)on2)cc1 | -11.7% [at 35.3 µM] |  |
| C[C@@H](CN1CC(=O)NC(=O)C1)N1CC(=O)NC(=O)C1 | 11.2% [at 35.3 µM] |  |
| CCN(CC)CC | -1.59% |  |
| CC/C=C/CCCCCCCCCCOC(C)=O | -20.6% |  |
| COC(=O)c1ccc(C(=O)O)cc1 | -14.6% |  |
| COC(=O)C(c1ccccc1Cl)N1CCc2sccc2C1 (centres undefined) | 1.55% [at 35.3 µM] |  |
| CCCCOCCCC | 12.2% |  |
| CC(C)(C)c1ccc(N)cc1 |  | 61.7 µM (active) |
| CCCCCCCCCCCCCCBr | -10.2% |  |
| C=C(C)C(=O)OCCOC1CC2CC1C1C=CCC21 (centres undefined) | -6.78% |  |
| COC(=O)/C=C(\C)CCC=C(C)C | -7.53% |  |
| CCCc1ncc(C(=O)O)s1 | 4.85% [at 35.3 µM] |  |
| CC(C)C(=O)Nc1cccc(C2CN3CCSC3=N2)c1 (centres undefined) | -9.3% [at 35.3 µM] |  |
| COc1cc(C(=O)NC2CCCNC2)cc(OC)c1OC (centres undefined) | -42.5% [at 35.3 µM] |  |
| CCO/C=C1\N=C(c2ccccc2)OC1=O | 12.6% |  |
| CC(C)(C)C(=O)NCCCC(=O)O | -11.7% [at 35.3 µM] |  |
| C=CCCCCCCCCCCCCCC | -0.009% [at 15.8 µM] |  |
| Clc1ccc2c(c1)Nc1ccccc1S2 | -16.5% [at 35.3 µM] |  |
| Cc1ccc(OC(=O)CC(C)C)cc1 | 14.8% |  |
| CC(=O)c1c(C)cc(C(C)(C)C)cc1C |  | 38.9 µM (active) |

Assay: A CellTox Green Cytotoxicity Assay to monitor cytotoxicity in HEK293 cells - 8 hour (AID 1224884); note: nearly all actives have a fitted effect of over 35% in size
Conditions: CellTox Green fluorescence; series mostly up to 76.8 µM; cytotoxicity increase: at the top concentration
How it was run: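 Seeding of HEK293 cells together with cytotoxicity dye preceded a 5 h incubation at 37 C/5% CO2. Test compounds in DMSO were then added and fluorescence monitored across 40 h.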

| Structure (SMILES) | cytotoxicity increase |
| --- | --- |
| CCCCCCC(=O)c1ccccc1 | 0.47% |
| CNC(=O)c1c(I)c(NC(C)=O)c(I)c(C(=O)O)c1I | 0.38% [at 35.3 µM] |
| CCCCCCCCCCCCCC(=O)OCC | -13.5% |
| C=CCN(CC=C)CC=C | -11.9% |
| O=C(O)CCC(=O)Nc1ccc(S(=O)(=O)Nc2nccs2)cc1 | -16.7% [at 35.3 µM] |
| O=C(O)/C=C(\CC(=O)O)C(=O)O | -1.4% [at 35.3 µM] |
| CC(=O)Nc1ccc(S(=O)(=O)Nc2cc(C)on2)cc1 | -1.62% [at 35.3 µM] |
| CCN(CC)CC | -12.4% |
| CCCCCCCCOCCC#N | -3.64% |
| CC/C=C/CCCCCCCCCCOC(C)=O | 2.42% |
| COC(=O)c1ccc(C(=O)O)cc1 | -12.2% |
| COC(=O)C(c1ccccc1Cl)N1CCc2sccc2C1 (centres undefined) | 7.4% [at 35.3 µM] |
| Cc1ccc2ccccc2n1 | 2.09% |
| CC(C)(C)c1ccc(N)cc1 | 7.2% |
| Cc1ccccc1OCC(=O)O | 0.087% |
| O=C(O)Cc1c(Cl)ccc(Cl)c1Cl | 1.39% |
| CCCCCCCCCCCCCCBr | -12.2% |
| C=C(C)C(=O)OCCOC1CC2CC1C1C=CCC21 (centres undefined) | 0.333% |
| CCCCCCCC(=O)N(C)C | 1.98% |
| COC(=O)/C=C(\C)CCC=C(C)C | -0.772% |
| Clc1cc(Cl)c(Cl)c(Cl)c1Cl | 20.4% |
| CCCc1ncc(C(=O)O)s1 | -9.89% [at 35.3 µM] |
| Cc1cc(C)c(N)c(Cl)c1 | -0.947% |
| CC(C)C(=O)Nc1cccc(C2CN3CCSC3=N2)c1 (centres undefined) | -3.59% [at 35.3 µM] |
| CCO/C=C1\N=C(c2ccccc2)OC1=O | -8.48% |
| CCCC(=O)C(CC)Sc1ccoc1C (centres undefined) | 1.6% |
| CC(C)(C)C(=O)NCCCC(=O)O | -18.3% [at 35.3 µM] |
| Clc1ccc2c(c1)Nc1ccccc1S2 | 1.69% [at 35.3 µM] |
| Cc1ccc2cccnc2c1 | -8.98% |
| Cc1ccc(OC(=O)CC(C)C)cc1 | 2.12% |
